Hits are enriched below; roughly 5.6% of the tested compounds scored in any of these assays.
PKM2 activator = activators of human pyruvate kinase M2. AID 1631. P14618. hit rate 0.34% among 260,000. purified PKM2, Kinase-Glo ATP luminescence, activation; response scale: 0% is enzyme alone, no compound. Potency, µM (highest dose often 57.5 µM), inactives show top-dose activation, most hits filed as activators; note: potency is the fitted concentration of half-maximal effect; nearly all actives have a fitted effect of over 55% in size
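Purified hPK-M2 (>95%) run at intermediate activity with 0.1 mM ADP and 0.5 mM PEP in 50 mM imidazole pH 7.2, KCl, MgCl2; 1 h room temperature. ATP formed read by Kinase-Glo luminescence; normalized to uninhibited and no-enzyme controls.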
Gal4-VP16 FLuc = inhibits Gal4-VP16 luciferase reporter, ROR gamma counter-screen | Drosophila S2 Gal4-VP16 UAS-luciferase, luminescence, 20 h | AID 2546 | hit rate 3.5% among 310,000 | Potency, µM (highest dose often 53.6 µM), for the others: at the top dose activity, negative = inhibition, hits mostly inhibitors;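 note: Gal4-VP16 expression switched on by copper sulfate through the metallothionein promoter; potency is the fitted concentration of half-maximal effect; nearly all actives have a fitted effect of over 50% in size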
RORg inh = blocks mouse ROR gamma transcriptional activity; P51450; Drosophila S2 Gal4-RORgamma UAS-luciferase reporter, 20 h; Potency, µM (series often up to 53.6 µM), without a hit: at the top dose activity change, negative = inhibition, hits mostly inhibitors; hit rate 5.4% among 310,000; note: potency is the fitted concentration of half-maximal effect; nearly all actives have a fitted effect of over 60% in size
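ROR gamma transcriptional activity was tracked as Gal4-UAS luciferase output in stably transfected Drosophila Schneider cells, with compound added 1 hr before 700 uM copper sulfate induction and a 20 hr ambient-temperature incubation.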
CtBP-E1A inh = blocks the CtBP interaction with E1A | AlphaScreen GST-E1A/His-CtBP binding, 1536-well; active compounds read low | activity change, % (concentration not given with the values) | hit rate 0.49% among 340,000 | AID 651724; in the data active = activity change below about -65%; inconclusive = mostly about -30% to -63%
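AlphaScreen with 125 nM GST-E1A and 125 nM His-CtBP (5X stocks) in Tris pH 8.0, 300 mM NaCl, BSA, Tween 20, TCEP. Compounds preincubated 2 h at 37 deg C, then glutathione donor/nickel acceptor beads added for 1 h at 37 deg C in dark.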
Six1-Eya2 inh = Six1/Eya2 interaction inhibition | AID 651725 | activity change, % (concentration not given with the values) | hit rate 0.56% among 360,000 | AlphaScreen GST-Six1/His-Eya2 binding, biochemical; active compounds read low; in the data active = activity change below about -65%; inconclusive = mostly about -30% to -63%
Target sequence (O00167 whole entry, looked up): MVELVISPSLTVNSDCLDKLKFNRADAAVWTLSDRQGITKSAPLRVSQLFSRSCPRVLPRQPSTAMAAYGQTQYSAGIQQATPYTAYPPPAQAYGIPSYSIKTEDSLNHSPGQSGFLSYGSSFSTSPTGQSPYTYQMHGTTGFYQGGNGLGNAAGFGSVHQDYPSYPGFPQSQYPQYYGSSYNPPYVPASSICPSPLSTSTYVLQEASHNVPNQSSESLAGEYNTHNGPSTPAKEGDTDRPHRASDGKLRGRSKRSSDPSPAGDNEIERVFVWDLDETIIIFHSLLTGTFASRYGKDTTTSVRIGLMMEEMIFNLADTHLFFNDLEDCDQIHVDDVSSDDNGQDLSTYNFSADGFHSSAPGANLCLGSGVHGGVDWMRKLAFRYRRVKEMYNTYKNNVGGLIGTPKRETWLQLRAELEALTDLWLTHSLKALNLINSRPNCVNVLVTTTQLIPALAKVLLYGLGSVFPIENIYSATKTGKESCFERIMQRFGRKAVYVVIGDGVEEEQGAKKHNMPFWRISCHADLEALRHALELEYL
Target sequence (Q15475 whole entry, looked up): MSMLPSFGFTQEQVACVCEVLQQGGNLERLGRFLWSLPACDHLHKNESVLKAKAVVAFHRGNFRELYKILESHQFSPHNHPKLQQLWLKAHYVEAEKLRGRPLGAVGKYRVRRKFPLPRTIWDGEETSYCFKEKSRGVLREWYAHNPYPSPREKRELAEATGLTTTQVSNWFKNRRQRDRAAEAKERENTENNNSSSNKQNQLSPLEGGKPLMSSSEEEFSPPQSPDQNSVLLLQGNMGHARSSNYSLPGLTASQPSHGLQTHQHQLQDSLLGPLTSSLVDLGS
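Six1/Eya2 binding was read as AlphaScreen signal after compounds were pinned into GST-Six1 plus His-tagged Eya2 (5X stock 250/500 nM) in pH 8.0 Tris/NaCl/TCEP buffer, beads added, then incubated 1 h, 37 C, dark.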
* = called active by the depositor; ! = a repeat was not active; [ ] = another dose, or the depositor's remark. Unless noted, calls come from the whole dose curve; as a rule, active = well fitted curve in the direction sought with a large enough effect; inconclusive = small, poorly fitted or top-dose-only effect, or another doubt; inactive = no such curve, though single readings can be large; an effect the other way counts as inactive or inconclusive. % is set by controls: 0 for no effect and ±100 for the full control effect.

O=C(CN1CCN(C(=O)C2CCCO2)CC1)Nc1ccc(Cl)cc1 (stereo not drawn) was read as PKM2 activator 6%, Gal4-VP16 FLuc -4%, RORg inh -2%, CtBP-E1A inh 10 and Six1-Eya2 inh 2.
Screening CCC1CCC/C1=N\NC(=O)c1ccccc1C (stereo not drawn) returned CtBP-E1A inh -2 and Six1-Eya2 inh 0.
Screening COc1ccc(C(=O)Nc2ccccc2N2CCOCC2)cc1[N+](=O)[O-] returned PKM2 activator -21%, Gal4-VP16 FLuc -3%, RORg inh -5%, CtBP-E1A inh -10 and Six1-Eya2 inh 4.
`C=CCN(CC=C)C(=S)NC(=O)c1ccc(OC)c(Br)c1` gave PKM2 activator -3%, Gal4-VP16 FLuc 0.71µM*, RORg inh 0.28µM*, CtBP-E1A inh 9 and Six1-Eya2 inh -2.
`O=C(N/N=C/c1cn(Cc2ccccc2)c2ccccc12)c1cccnc1` gave PKM2 activator -3%, Gal4-VP16 FLuc 8.9µM*, RORg inh 7.1µM*, CtBP-E1A inh 3 and Six1-Eya2 inh -3.
For O=C(Cn1cnc2ccccc21)N/N=C/C(Br)=C/c1ccccc1 the results were PKM2 activator -1%, Gal4-VP16 FLuc inconclusive, RORg inh inconclusive, CtBP-E1A inh -83* and Six1-Eya2 inh 0.
Screening CC1CN(c2ccc([N+](=O)[O-])c(NCCOc3ccc(Cl)cc3)c2)CC(C)N1 (stereo not drawn) returned PKM2 activator 5%, Gal4-VP16 FLuc 18µM*, RORg inh inconclusive and Six1-Eya2 inh -7.
`Cc1ccc2nc(-c3ccccc3)c(CN3CCN(c4ccccc4F)CC3)n2c1` gave PKM2 activator 0%, Gal4-VP16 FLuc inconclusive, RORg inh 8.9µM* and Six1-Eya2 inh -5.
`c1ccc(CSc2ncnc3c2cnn3Cc2ccccc2)cc1` gave PKM2 activator 5µM*, Gal4-VP16 FLuc -3%, RORg inh 28%, CtBP-E1A inh 19 and Six1-Eya2 inh 36.
`Cc1cc(Cl)c(OCCCn2ccnc2)c(Br)c1` gave PKM2 activator 13%, Gal4-VP16 FLuc inconclusive, RORg inh 18µM*, CtBP-E1A inh 0 and Six1-Eya2 inh -13.
Screening CSc1ccc(CN(C)Cc2nc3ccccc3c(=O)[nH]2)cc1 returned PKM2 activator -11%, Gal4-VP16 FLuc inconclusive, RORg inh inconclusive and Six1-Eya2 inh -2.
Screening COc1ccc(C(=O)c2ccc(OC)c(Br)c2)cc1Br returned PKM2 activator 0%, Gal4-VP16 FLuc inconclusive, RORg inh 16%, CtBP-E1A inh 4 and Six1-Eya2 inh -5.
Screening COc1ccc(/C=N/Nc2ncnc3c2[nH]c2ccccc23)c(OC)c1OC returned PKM2 activator -5%, Gal4-VP16 FLuc 0%, RORg inh 4%, CtBP-E1A inh 6 and Six1-Eya2 inh 6.
For O=C(N/N=C/c1cc(Cl)cc([N+](=O)[O-])c1O)C1CC1 the results were PKM2 activator 29%, Gal4-VP16 FLuc 2µM*, RORg inh 0.63µM* and Six1-Eya2 inh inconclusive.
`Cc1nnc2n(Cc3ccccc3)c(=O)c3c4c(sc3n12)CCCC4` gave PKM2 activator 0%, Gal4-VP16 FLuc inconclusive and RORg inh 11µM*.
For COc1cc2c(cc1NC(=O)COC(=O)c1ccccc1)oc1ccccc12 the results were PKM2 activator -3%, Gal4-VP16 FLuc -2% and RORg inh -27%.
`CC1=NN(C(=O)Cc2ccc([N+](=O)[O-])cc2)C(O)(c2ccccc2)C1` (stereo not drawn) gave PKM2 activator -3%, Gal4-VP16 FLuc 13µM*, RORg inh 8.9µM*, CtBP-E1A inh 47 and Six1-Eya2 inh 15.
CC(C)(C)c1ccc(-c2noc(-c3ccc4c(c3)CCO4)n2)cc1 was read as PKM2 activator 1%, Gal4-VP16 FLuc -1%, RORg inh 12%, CtBP-E1A inh 7 and Six1-Eya2 inh 7.
Screening COc1ccc(CNc2ncnc3sccc23)cc1OC returned PKM2 activator 3%, Gal4-VP16 FLuc 11µM*, RORg inh inconclusive, CtBP-E1A inh -3 and Six1-Eya2 inh 20.
For O=C1C(Cl)=C(Nc2ccccc2)C(=O)c2ccccc21 the results were PKM2 activator -9%, Gal4-VP16 FLuc 13µM*, RORg inh 13µM*, CtBP-E1A inh -9 and Six1-Eya2 inh -3.
